From PubChem BioAssay
Only some compounds are listed: those with a hit (about 1.6% of all), similar ones and a draw of the others.
KCNQ2 inh = blocks the rat KCNQ2 potassium channel | O88943 | CHO-K1 KCNQ2, FluxOR thallium flux, 20 min; hits give low values | B-score at 10 µM | actives 1.1% (n = 310,000) | AID 2156;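 active = fluorescence ratio B-score at most minus 3 library SDs, with starting brightness B-score within 2 library SDs, cut at about -5.5 in these data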
Target sequence (O88943 whole entry, looked up): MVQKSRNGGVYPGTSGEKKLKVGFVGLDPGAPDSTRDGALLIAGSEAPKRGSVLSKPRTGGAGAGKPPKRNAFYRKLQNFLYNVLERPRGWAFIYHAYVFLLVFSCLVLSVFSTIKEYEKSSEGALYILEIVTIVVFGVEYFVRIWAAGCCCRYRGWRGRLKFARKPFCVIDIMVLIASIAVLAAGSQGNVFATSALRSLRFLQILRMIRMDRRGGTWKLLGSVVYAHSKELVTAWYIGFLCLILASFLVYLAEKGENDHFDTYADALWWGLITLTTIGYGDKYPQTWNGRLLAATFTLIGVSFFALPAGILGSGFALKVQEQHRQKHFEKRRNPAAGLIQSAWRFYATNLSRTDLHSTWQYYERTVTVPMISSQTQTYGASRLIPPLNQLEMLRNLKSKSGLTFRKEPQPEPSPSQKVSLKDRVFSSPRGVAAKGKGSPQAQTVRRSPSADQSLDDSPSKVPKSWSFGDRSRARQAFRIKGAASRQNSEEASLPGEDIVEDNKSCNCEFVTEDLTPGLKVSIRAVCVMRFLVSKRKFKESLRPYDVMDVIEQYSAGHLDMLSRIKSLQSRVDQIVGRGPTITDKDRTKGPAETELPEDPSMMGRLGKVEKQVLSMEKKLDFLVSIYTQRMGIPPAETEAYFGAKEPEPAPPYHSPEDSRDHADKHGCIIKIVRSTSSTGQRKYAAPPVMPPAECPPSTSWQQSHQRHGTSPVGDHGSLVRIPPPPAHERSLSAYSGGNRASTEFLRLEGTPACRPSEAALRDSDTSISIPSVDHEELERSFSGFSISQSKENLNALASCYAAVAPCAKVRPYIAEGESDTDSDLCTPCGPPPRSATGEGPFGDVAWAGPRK
KCNQ2 pot = KCNQ2 (rat) channel potentiation. CHO-K1 KCNQ2, FluxOR thallium flux fluorescence; hits give high values. AID 2239. O88943. B-score at 10 µM. actives 0.54% (n = 310,000);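 active = fluorescence ratio B-score at least 3 SD of library B-scores, with initial fluorescence B-score within 3 of them, cut at about 5.3 in these data; same plate scores as AID 2156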;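 also: B-score of peak minus minimum over baseline fluorescence ratio after K+ and Tl+ stimulus; positive B-score means potentiation of KCNQ2 with more thallium influx and brighter signal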
Kir21 conf inh = confirmation of mouse Kir2.1 potassium channel inhibitors | Tl flux remaining, % of negative control (hits give low values), % at 10 µM | AID 2032 | Kir2.1-expressing cells, FluxOR thallium flux fluorescence; hits give low values | shares compounds with KCNQ2 pot | actives 41% (n = 2,300);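 active = Primary-screen hit whose thallium flux fell at least 3 control SD below untreated wells in both duplicates, with normal baseline fluorescence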
HEK293 Tl flux = counter-screen for Kir2.1 inhibitors: effect in parental HEK293 cells | FluxOR thallium flux fluorescence; 0% = unstimulated blank wells | FluxOR signal as % of negative control (100 = no effect), % at 10 µM | shares compounds with KCNQ2 pot | actives 19% (n = 2,300) | AID 2105;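 active = dye signal at least 3 control SD above or below untreated wells in both duplicates, raw fluorescence within 3, either direction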;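 also: percent is based on the flux ratio of peak minus minimum fluorescence over baseline F0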
CHO-K1 ctr = alters thallium flux in parental CHO-K1 cells, KCNQ2 counter-screen | shares compounds with KCNQ2 pot | FluxOR thallium flux fluorescence; zero = vehicle mean+3SD, 100% = vehicle-minus-blank window | activity increase over 3SD of controls, % at 10 µM | actives 43% (n = 1,200);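 active = signal rise of at least 3 SD above the untreated control mean, in both duplicate wells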;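 also: counter screen of KCNQ2 potentiator hits so any rise reflects channel-independent effects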
KCNQ1 sel pot = tests whether KCNQ2 potentiators also act on human KCNQ1. CHO KCNQ1 stable, FluxOR thallium flux fluorescence; beyond 3SD, as % of vehicle-control signal. actives 28% (n = 1,200). activation over 3SD threshold, % at 10 µM. shares compounds with KCNQ2 pot;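 active = fluorescence ratio rise of at least 3 SD of vehicle wells above their mean, in both replicate wells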
KCNQ2 pot confirm = rat KCNQ2 channel potentiator confirmation; CHO-KCNQ2 cells, FluxOR thallium flux fluorescence; AID 2287; actives 68% (n = 1,200); potentiation, less the hit threshold, % at 10 µM; shares compounds with KCNQ2 pot;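 active = fluorescence ratio rising 3 SD or more over the vehicle control mean in both replicates, plus primary screen hit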;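 also: peak minus minimum thallium fluorescence divided by baseline after K/Tl stimulus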
Kir21 spec = selectivity of KCNQ2 potentiators: effect on mouse Kir2.1. activity over 3SD threshold, % at 10 µM. AID 2345. HEK293 Kir2.1, FluxOR thallium flux fluorescence. actives 2% (n = 1,200). shares compounds with KCNQ2 pot;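 active = fluorescence ratio rise of at least 3 SD above the vehicle-control mean, seen in both replicates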
Each line names hits and unclear results; the compound was inactive in the other large screens (follow-up assays come after a bar, where shown); ! = not confirmed by another sample.

COc1ccc(N2CCN(C(=O)CCc3nnc4ccc(N5CCCC5)nn34)CC2)cc1	none (no result: KCNQ2 pot)
Clc1ccc(/C=C/c2nc(Cl)c(-c3ccc(Cl)cc3)c(Cl)n2)cc1	none
OC(CNCC1CCCO1)COc1ccc(OCC(O)CNCC2CCCO2)cc1 (centres undefined)	none
COc1ccc(Nc2ncnc3ccc(C)cc23)cc1	none | Kir21 conf inh 52% | HEK293 Tl flux 168%
COC(=O)CSc1nc2cc(OC)ccc2cc1C#N	none
C(=C\c1ccccc1)/CSc1nnc(-c2ccccn2)n1Cc1ccco1	KCNQ2 inh -5.8 | Kir21 conf inh 60% | HEK293 Tl flux inactive
CC(C)(CNC(=O)c1ccc(Br)o1)CNC(=O)c1ccc(Br)o1	none
O=C(COC(=O)CCc1c[nH]c2ccccc12)NCc1ccccc1	none (no result: KCNQ2 pot)
O=C(COc1ccc2ccccc2c1Br)N1CCCC1	none
Cc1cccc(N2CCN(S(=O)(=O)c3ccc4c(c3)CCCN4C(=O)C3CCC3)CC2)c1C	none (no result: KCNQ2 pot)
NC(=NCCCCCCN=C(N)/N=C(\N)Nc1ccc(Cl)cc1)/N=C(\N)Nc1ccc(Cl)cc1	KCNQ2 pot 6.98! | Kir21 conf inh inactive | HEK293 Tl flux inactive | CHO-K1 ctr 3.9 | KCNQ1 sel pot inactive | KCNQ2 pot confirm 44.3 | Kir21 spec inactive
COc1ccc(S(=O)(=O)n2ccc(-c3ccc4c(c3)CCC(C)(C)O4)n2)cc1	KCNQ2 pot 8.2 | Kir21 conf inh inactive | HEK293 Tl flux inactive | CHO-K1 ctr 3.8 | KCNQ1 sel pot inactive | KCNQ2 pot confirm inactive | Kir21 spec inactive
Cc1cccc(COCC(Cc2ccccc2)N2CCN(C(=O)c3ccc(Cl)c(Cl)c3)CCC2=O)c1 (centres undefined)	none (no result: KCNQ2 pot)
